Results published in PubChem BioAssay (NCI).
This is part of a sample that, as a whole, favours compounds with a hit. Of some 79,000 tested, about 15% had one in any assay. The source made the active and inactive calls. Cut-off read from the data, not from the text of the source: active = growth inhibition above about 70%; inactive = the rest.

Key:
[1] = NCI Yeast Anticancer Drug Screen. Data for the rad50 strain (AID 155);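 note: 0% = growth of vehicle-only cultures of the same strain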; details: S. cerevisiae rad50 strain growth inhibition; at 50.0 µM; hits give high values
Method in brief: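 Genetically altered yeast (DNA repair pathway); compound treatment; growth inhibition vs vehicle ctrl.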

[2] = NCI Yeast Anticancer Drug Screen. Data for the mec2-1 strain (AID 157); details: S. cerevisiae mec2-1 strain, at 50.0 µM, hits give high values
Method in brief: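 Cells of the genetically defined mec2-1 yeast strain are incubated with test compound. Inhibition of growth is calculated against vehicle-treated controls.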

[3] = NCI Yeast Anticancer Drug Screen. Data for the sgs1 mgt1 strain (AID 161);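 note: 0% = growth of cultures given vehicle only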; details: S. cerevisiae sgs1 mgt1 strain, at 50.0 µM, hits give high values
Method in brief: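 Test agents were incubated with a DNA-repair-mutant yeast strain. Growth was then read and compared against vehicle-treated controls.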

[4] = NCI Yeast Anticancer Drug Screen. Data for the cln2 rad14 strain (AID 165);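 note: 0% = growth equal to vehicle treated cultures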; details: S. cerevisiae cln2 rad14 strain, at 50.0 µM, hits give high values
Method in brief: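 The screen exposed genetically defined yeast (cln2 rad14) to test compounds and scored growth inhibition relative to vehicle-treated controls.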

[5] = NCI Yeast Anticancer Drug Screen. Data for the bub3 strain (AID 167); details: S. cerevisiae bub3 mutant strain, at 50.0 µM, hits give high values
Method in brief: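 Yeast carrying a defined mutation is treated with each compound, and growth is compared with that of vehicle-exposed cells to give inhibition.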

[6] = NCI Yeast Anticancer Drug Screen. Data for the mlh1 rad18 strain (AID 175); details: S. cerevisiae mlh1 rad18 strain growth inhibition; at 50.0 µM; hits give high values
Method in brief: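 Compound-treated yeast growth, normalised to vehicle controls. Strain bears defined DNA repair mutations.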

Measured: growth inhibition

Cc1ccc(S(=O)(=O)CC(=O)c2ccc(Br)cc2)cc1
inactive: [1] -2.7% | [2] -21.2% | [3] -16.4% | [4] 4.9% | [5] 6.55% | [6] 8.75%

CC(=O)Nc1ncc(Br)s1
inactive: [1] 6.75% | [2] 6.05% | [3] -18.4% | [4] -13.8% | [5] -9.4% | [6] 5.3%

COc1ccc2[nH]c3c4c(c5cc(C(C)(C)C)ccc5c3c2c1)C(=O)N(c1ccccc1)C4=O
inactive: [1] -12.8% | [2] -13.3% | [3] 3.1% | [4] 16.7% | [5] -14.2% | [6] -8.7%

COc1ccc(S(=O)(=O)N2OC2c2ccccc2)cc1 (configuration not stated)
inactive: [1] -22.2% | [2] 2.65% | [3] 14.7% | [4] 10% | [5] 1.65% | [6] -6%

O/N=C/c1ccc(Cc2ccccc2)o1
inactive: [1] 15.7% | [2] 19.6% | [3] 11.2% | [4] -18.8% | [5] -11.3% | [6] 25.9%

COc1ccc(/C=N/NC=O)cc1OC
inactive: [1] 7.35% | [2] 6.5% | [3] 1.2% | [4] 1.45% | [5] -12.5% | [6] -2.85%

CC(=O)OCCOC(=O)Nc1cccc2ccccc12
inactive: [1] -9.85% | [2] -7.9% | [3] -1.3% | [4] 30.9% | [5] 2.65% | [6] -0.6%

O=C1CCCCC1CC1(O)C(=O)NC2CCC(Br)CC21 (configuration not stated)
inactive: [1] -11.6% | [2] -3.3% | [3] 21.6% | [4] 8.75% | [5] 18.7% | [6] 5.6%

CN(C)c1ccc(/C=C(\C#N)c2cccc(F)c2)cc1
inactive: [1] -4.85% | [2] 0.3% | [3] 1.5% | [4] -14.2% | [5] 3.4% | [6] -20.2%

CCCCCCNc1ncnc2c1cnn2C
inactive: [1] 5.3% | [2] 6.85% | [3] 1.45% | [4] -17.9% | [5] 38.7% | [6] 3.4%

CC(=O)OC1CN(c2ccccc2)CC(OC(C)=O)CN(c2ccccc2)C1 (configuration not stated)
inactive: [1] 38.5% | [2] 3.95% | [3] 38% | [4] -24.4% | [5] 2.1% | [6] 31.8%

C[N+](C)(C)c1ncncn1
inactive: [1] 2.05% | [2] 1.5% | [3] -10.8% | [4] -21% | [5] -25.3% | [6] -0.1%

CC(C)(C)OC(=O)N(CCCCNC(=O)C(F)(F)F)CCCNC(=O)C(F)(F)F
inactive: [1] -26.4% | [2] -30.3% | [3] -26% | [4] 11.6% | [5] -29.8% | [6] -86%

Nc1ccccc1CN1C(=O)CCC1=O
inactive: [1] 0.25% | [2] -6.8% | [3] -12.4% | [4] -14.9% | [5] -10.1% | [6] -14.2%

O=C(/C=C/c1c(-c2ccccc2)[nH]c2ccccc12)c1cccc([N+](=O)[O-])c1
inactive: [1] 43% | [2] 17.1% | [3] 42% | [4] 20.9% | [5] 19.9% | [6] 36.2%

C=CC(C)C1C(C)C(Cl)CC(Cl)C1OC(=O)c1ccccc1 (configuration not stated)
inactive: [1] 14.1% | [2] -0.65% | [3] 10.7% | [4] -2.3% | [5] 17.8% | [6] -11.3%

O=C(NC(=O)c1cc2cc(Br)cc(Br)c2oc1=O)Oc1ccccc1
inactive: [1] 24.9% | [2] 19.4% | [3] 14.1% | [4] 25.4% | [5] -2.55% | [6] 13.1%

Cc1ccc(NC(=O)C(Br)C(Br)c2ccccc2)cc1Cl (configuration not stated)
active: [1] 94.2% | [2] 95.8% | [3] 96.6% | [4] 95.2% | [5] 94.7% | [6] 95.8%

Cc1cc2nc(/N=C/c3nc(O)c(C)[nH]3)[nH]c2cc1C
inactive: [1] 33.2% | [2] 22.4% | [3] 59% | [4] 20.4% | [5] 14.1% | [6] 56%

c1ccc2c(c1)cnc1c3ccccc3ccc21
inactive: [1] 10.1% | [2] -7.85% | [3] -8.6% | [4] -21.9% | [5] 6.85% | [6] -0.5%

COC(=O)N/N=C(\c1ccc(OC)cc1)C(c1ccc(OC)cc1)C1(O)C(=O)Nc2c(C)cc(Cl)cc21 (configuration not stated)
inactive: [1] 20.1% | [2] 14.8% | [3] -4.35% | [4] -30.6% | [5] 18.6% | [6] 18.6%

Nc1cc2[nH]cnc2c(=O)[nH]1
inactive: [1] 27.4% | [2] 21.9% | [3] 32.4% | [4] 21.8% | [5] 7.9% | [6] 30.1%

CNc1ccc(Br)cc1[N+](=O)[O-]
inactive: [1] -22.2% | [2] -22.7% | [3] -12.9% | [4] -0.2% | [5] -26.7% | [6] -15.4%

CCc1cc(COC(C)=O)on1
inactive: [1] 5.35% | [2] -18.5% | [3] -8.4% | [4] -35.9% | [5] -1.9% | [6] -2.6%

CCOCCOC(=O)C1CCC(=O)N1CN(C(C)=O)c1cc(OC)ccc1OC (configuration not stated)
inactive: [1] -17.9% | [2] -3.6% | [3] -30.9% | [4] 6.1% | [5] -0.5% | [6] -39.5%

CC(=O)C1(O)CCC2C3CCC4CC(=O)CCC4(C)C3C(=O)CC21C (configuration not stated)
inactive: [1] 4.4% | [2] -24.8% | [3] 2.25% | [4] 27.9% | [5] 13.6% | [6] -10.6%

CCCCOC(=O)C1CC2CC1C1OC21 (configuration not stated)
inactive: [1] -67.6% | [2] -63.3% | [3] -23.7% | [4] -0.3% | [5] -51.9% | [6] -33.5%

COc1ccccc1/C=C1\CCC(CCN2CCOCC2)C1=O (configuration not stated)
inactive: [1] 44.4% | [2] 37.7% | [3] 52.5% | [4] 58.6% | [5] 39.9% | [6] 41.5%

CCOC(OCC)c1ccc(O)cc1
inactive: [1] -4.4% | [2] 3.15% | [3] 20.3% | [4] -19.2% | [5] -2.2% | [6] 12.1%

O=S(Cc1ccccc1)c1ccccc1Cn1cccc1 (configuration not stated)
inactive: [1] -32.8% | [2] -39.6% | [3] -19.6% | [4] -18.6% | [5] 14.2% | [6] -9.5%

Cc1cc(C=O)c(C)[nH]1
inactive: [1] 3.9% | [2] -3.55% | [3] -2.4% | [4] -11.2% | [5] 1.55% | [6] -4.4%

Cc1cc2n(n1)C(=O)CC(=O)C2
inactive: [1] 8.4% | [2] 1% | [3] 2.25% | [4] -24.4% | [5] -1.2% | [6] -3.7%

O=C(Nc1ccc(N=Nc2ccccc2)cc1)c1ccc(Cl)cc1
inactive: [1] -11.1% | [2] 2.3% | [3] 12.1% | [4] -60.1% | [5] 2.35% | [6] -7.95%

Cn1cc(C2NC(=O)c3ccccc3N2)c2ccccc21 (configuration not stated)
inactive: [1] -25.1% | [2] -15.7% | [3] -7.1% | [4] 12% | [5] -15% | [6] -11.7%

CC(C)(C)OC1COCCO1 (configuration not stated)
inactive: [1] 12.1% | [2] -5.35% | [3] 8.35% | [4] 1.3% | [5] 8% | [6] 13.8%

CC(=O)Nc1ccc(C(=O)NN2C(=O)C(Cl)C2c2ccc(Cl)cc2)cc1 (configuration not stated)
inactive: [1] -50.3% | [2] -32.3% | [3] -42.8% | [4] -27.3% | [5] -28.9% | [6] -43.5%

CC(c1ccc2ccc3cccc4ccc1c2c34)C(C(=O)O)C(=O)O (configuration not stated)
inactive: [1] -0.85% | [2] -15.8% | [3] 8.6% | [4] -7.15% | [5] 0.75% | [6] 5.7%

CCCCOC(=O)c1ccc(OC(=O)Nc2ccccc2)cc1
inactive: [1] 11.2% | [2] 6% | [3] 11.4% | [4] 7.7% | [5] 17.6% | [6] 3.7%

CCCCC(CC)C(O)CC(C)=O (configuration not stated)
inactive: [1] 39.1% | [2] 16.9% | [3] 25% | [4] -8.75% | [5] 14.2% | [6] 21.1%

O=C(O)CCCC#CCCCC(=O)O
inactive: [1] 10.4% | [2] 4.5% | [3] 2% | [4] 17.3% | [5] 25.8% | [6] -13.7%

CCCCCCCCCCCCCCCCCCCCCCCCCC(=O)O
inactive: [1] 30.4% | [2] -20.2% | [3] 32.5% | [4] 4.5% | [5] 23.9% | [6] 4.95%

CCC(Nc1ncnc2nc[nH]c12)C(=O)O (configuration not stated)
inactive: [1] -7.5% | [2] -14.2% | [3] -17.4% | [4] -20.4% | [5] -23.6% | [6] 14%
